High-throughput results from PubChem.
SMARCA2 act – increases SMARCA2 function in MMTV reporter cells; MG213 cells, MMTV-luciferase reporter, dexamethasone, overnight; activation, % at 9.1 µM; 370,000 compounds, 1% hits; AID 652017; in the data active = activation above about 7.8%;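 also: 0% = vehicle wells and 100% = reference activator wells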
hgDAF12 agonist – agonists of H. glycines DAF-12 nuclear receptor; HEK293 GAL4-hgDAF12 UAS-luciferase reporter, agonist luminescence; normalized to butyrate control; activation, % at 6.8 µM; 370,000 compounds, 1.8% hits; AID 687014;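 active = activation above a cutoff set at the mean of all screened compounds plus 3 SD, cut at about 10% in these data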;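 also: 0% = DMSO wells and 100% = sodium butyrate wells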
ssDAF12 agonist – S. stercoralis DAF-12 activation, primary screen. HEK293 ssDAF-12/GRIP1 lit1-tk-luc reporter, luminescence; % of 3 µM dafachronic acid response. activation, % at 6.8 µM. 370,000 compounds, 1% hits. AID 652126;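 active = activation above the mean over all tested compounds plus 3 SD, cut at about 0.9% in these data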;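 also: 0% = DMSO-only wells and 100% = 3 µM delta7-dafachronic acid wells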
DAX1 inh-1 – NR0B1 (DAX1) inhibition | 340,000 compounds, 0.99% hits | AID 504766 | HEK293 Gal4-DAX1 luciferase reporter, luminescence | inhibition, % at 6.75 µM | P51843;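 active = inhibition above the mean over all tested compounds plus 3 SD, cut at about 4.2% in these data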;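 also: 0% = DAX1-transfected cells with DMSO and 100% = empty-vector control cells with DMSO; inhibition shows as a rise in luminescence from relieved DAX1 repression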
Target sequence (P51843 207-470 limits assumed): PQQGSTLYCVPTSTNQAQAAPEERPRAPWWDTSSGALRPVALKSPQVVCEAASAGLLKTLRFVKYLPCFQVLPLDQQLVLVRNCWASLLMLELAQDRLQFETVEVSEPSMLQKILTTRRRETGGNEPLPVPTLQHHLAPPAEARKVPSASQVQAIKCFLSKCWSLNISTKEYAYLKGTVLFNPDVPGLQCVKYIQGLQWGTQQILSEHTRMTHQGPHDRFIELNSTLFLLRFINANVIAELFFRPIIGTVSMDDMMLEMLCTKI
hcDAF-12 act – activates DAF-12 receptor from parasite H. contortus; HEK293 hcDAF-12 lit1-tk-luc reporter, luminescence; 0% DMSO, 100% Δ7-dafachronic acid; activation, % at 6.8 µM; 370,000 compounds, 1.4% hits; AID 652067;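 active = activation above the mean of all tested compounds plus 3 SD, cut at about 5.5% in these data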;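 also: 100% = response to 3 µM Δ7-dafachronic acid high control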
DAX1 inh-2 – DAX1 (NR0B1) inhibition, primary screen; HEK293T StAR-luciferase reporter, SF-1/DAX-1 repression relief; inhibition, % at 6.8 µM; 370,000 compounds, 1.1% hits; AID 652010;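 active = inhibition above the mean over all tested compounds plus 3 SD, cut at about 3.6% in these data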;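 also: 0% = DAX-1 cells with DMSO and 100% = cells lacking DAX-1 with DMSO; higher inhibition means more luminescence from relief of DAX-1 repression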
LXR ag – LXR-beta agonism as hcDAF-12 counter-screen | shares compounds with hcDAF-12 act | HEK293 Gal4-LXR tk-luc reporter, luminescence, 24 h; normalized: DMSO 0%, positive control 100% | activation, % at 6.8 µM | 3,400 tested, under 10 active | AID 743027;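 active = mean percent activation of the reporter above a cutoff set as the average over tested compounds plus their standard deviation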
Target sequence (P55055 whole entry, looked up, the tested form may be a part): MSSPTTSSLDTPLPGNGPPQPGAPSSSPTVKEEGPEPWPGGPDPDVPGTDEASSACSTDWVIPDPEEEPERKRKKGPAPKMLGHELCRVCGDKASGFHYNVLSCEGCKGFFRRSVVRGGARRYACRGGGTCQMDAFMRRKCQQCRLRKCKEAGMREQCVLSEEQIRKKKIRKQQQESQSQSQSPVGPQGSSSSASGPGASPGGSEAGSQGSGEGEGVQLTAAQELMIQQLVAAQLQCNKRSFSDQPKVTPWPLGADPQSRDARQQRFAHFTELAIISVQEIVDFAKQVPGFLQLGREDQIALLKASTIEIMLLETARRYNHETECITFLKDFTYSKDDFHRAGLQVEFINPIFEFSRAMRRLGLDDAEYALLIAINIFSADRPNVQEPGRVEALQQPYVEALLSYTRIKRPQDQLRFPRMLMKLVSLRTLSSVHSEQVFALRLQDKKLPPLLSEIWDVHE
hcDAF12 ag – hcDAF-12 agonism, confirmation assay. shares compounds with hcDAF-12 act. HEK293 hcDAF-12 lit1-tk-luc reporter, luminescence; % of Δ7-dafachronic acid response. activation, % at 6.8 µM. 3,400 compounds, 61% hits. AID 743032;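 active = mean activation across triplicate tests above the threshold derived from the earlier primary screen, cut at about 5.5% in these data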;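 also: 0% = DMSO only wells and 100% = 3 µM Δ7-dafachronic acid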
hgDAF12 ag – confirmation of H. glycines DAF-12 agonists; HEK293 GAL4-hgDAF12 luciferase reporter, agonist mode; percent of butyrate response; 3,300 compounds, 80% hits; activation, % at 6.8 µM; shares compounds with hgDAF12 agonist;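 active = mean activation over triplicate wells above the hit cutoff derived from the earlier primary screen, cut at about 11% in these data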;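 also: 0% = DMSO low control and 100% = 2 mM sodium butyrate high control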
LXRb DAF12 ctr – counter-screen for DAF-12 agonists: agonists of human LXR-beta; activation, % at 6.8 µM; shares compounds with hgDAF12 agonist; AID 743051; 3,300 tested, under 10 active; HEK293 Gal4-LXR luciferase reporter, 24 h;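 active = mean activation of the triplicate above a set limit carried over from the primary screen, none filed active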
* hit, by the source's call; x = no result shown. This is a sample that favours compounds with a hit; in the whole collection about 4.8% have one here.

SMILES | SMARCA2 act | hgDAF12 agonist | ssDAF12 agonist | DAX1 inh-1 | hcDAF-12 act | DAX1 inh-2 | LXR ag | hcDAF12 ag | hgDAF12 ag | LXRb DAF12 ctr
COc1ccc(S(=O)(=O)Nc2ccccc2OC)cc1NC(=O)c1cc2ccccc2oc1=O | 3.2 | 14.3* | 0.9* | 2.5 | 7.7* | 2.7 | 0.7 | 3.5 | 9.6 | 0.4
CC(C)C[C@H]1COc2cccc(F)c2S(=O)(=O)N1Cc1cn(Cc2ccc(Cl)cc2)nn1 | -2.9 | -2.9 | -1.0 | x | 1.1 | 0.3 | x | x | x | x
COc1cc(OC)cc(C(=O)Nc2ccc(CN3CCCCC3)cc2)c1 | -1.5 | 0.5 | -1.8 | -0.4 | 0.1 | 0.1 | x | x | x | x
COc1cccc2cc(-c3ccccc3)oc12 | 4.0 | 0.0 | -0.9 | x | -2.3 | 0.5 | x | x | x | x
N#Cc1cc2ccccc2nc1SCc1ccccn1 | 6.6 | 17.0* | 4.7* | 1.9 | 19.7* | 4.3* | 0.8 | 9.2* | 16.4* | 0.7
Cc1ccccc1NC(=O)c1cc2ccccc2o1 | 5.7 | 13.8* | 0.2 | 2.7 | 7.7* | 2.2 | 1.3 | 9.2* | 16.4* | 0.6
Cc1sc2c(c1C)CN(Cc1ccncc1)CN2C(=O)c1ccco1 | 1.5 | 4.8 | -1.1 | 1.2 | 2.7 | 0.7 | x | x | x | x
Nc1nc(Nc2ccccc2)nc2ccccc12 | -2.0 | 14.7* | 1.7* | 0.3 | 9.9* | 3.6* | 1.2 | 5.3 | 16.3* | 1.1
Nc1nc(Nc2ccc(Cl)cc2)nc2ccccc12 | 6.0 | 13.8* | 2.5* | -1.4 | 14.2* | 2.1 | 1.8 | 12.3* | 21.6* | 1.4
O=C(Nc1ccc(-c2nc3cccnc3s2)cc1)c1cccnc1Cl | 2.1 | 23.0* | 0.2 | 1.5 | 7.9* | 3.7* | 2.0 | 5.6* | 24.1* | 1.2
Cc1cc(N)n(-c2cc(C)c3ccccc3n2)n1 | 7.9* | 16.6* | 1.6* | 1.4 | 9.9* | 3.5 | 1.3 | 13.5* | 17.1* | 0.7
COc1cccc(C(=O)Cn2c(=N)n(C)c3ccccc32)c1 | 5.3 | 17.3* | 3.2* | -0.9 | 18.0* | 3.5 | 2.1 | 17.2* | 19.6* | 1.1
Brc1ccccc1/C=N/Nc1ccc2ccccc2n1 | 0.1 | 25.2* | 2.5* | 1.6 | 11.5* | 3.2 | 1.5 | 12.9* | 22.3* | 1.1
Cc1ccc(C(=O)Nc2ccc3ccccc3c2)cc1 | -1.6 | -2.0 | -0.8 | -7.2 | 3.0 | 0.1 | x | x | x | x
CC(=O)/C(N=Nc1ccc(C(=O)O)cc1[N+](=O)[O-])=C(\C)O | -2.2 | 0.1 | -1.2 | -0.1 | -0.9 | 0.6 | x | x | x | x
N=c1n(N)c2ccccc2n1CC(=O)c1ccc(Br)cc1 | 6.7 | 15.1* | 0.6 | 3.5 | 8.1* | 2.5 | 0.6 | 5.3 | 13.5* | 0.5
CC[N+](CC)(CC)CC(=O)Nc1ccc(SC(F)F)cc1 | 0.9 | -2.1 | -1.4 | 1.8 | -0.7 | -0.4 | x | x | x | x
O=C(Nc1ncccc1Cl)c1cc2ccccc2o1 | 3.0 | 16.4* | 0.8 | 2.4 | 7.3* | 2.1 | 1.0 | 6.2* | 17.6* | 0.7
C=CCN(CC#Cc1ccc(OC)cc1)CC=C | -1.2 | -0.6 | -0.7 | x | 0.2 | -0.6 | x | x | x | x
Cc1occc1C(=O)Nc1cccc2ccccc12 | 2.6 | 17.0* | 1.1* | 3.6 | 6.7* | 3.8* | 0.9 | 5.9* | 20.8* | 0.7
CSc1ccc(NC(=O)Nc2cc(C)ccn2)cc1 | 1.0 | 19.2* | 0.9* | 2.2 | 7.0* | 3.0 | 2.0 | 9.5* | 17.6* | 1.2
Cc1ccc2nc(-c3ccccn3)oc2c1 | -1.2 | 14.4* | 2.8* | -0.2 | 11.6* | 3.4 | 1.3 | 15.4* | 24.0* | 0.9
NS(=O)(=O)c1ccc(NC(=O)CCCCCN2C(=O)c3ccccc3C2=O)cc1 | -0.2 | -2.1 | -0.4 | -0.2 | 0.2 | -1.8 | x | x | x | x
CCc1nnc(NC(=O)c2ccc3ccccc3n2)s1 | 4.1 | 13.8* | 2.6* | 1.3 | 13.0* | 3.9* | 1.4 | 15.5* | 17.8* | 0.6
COC(=O)[C@]12C[C@H](CC(=O)NCC34CC5CC(CC(C5)C3)C4)C(=O)N(CCC3=CCCCC3)C1=C[C@H](C1CCCC1)O[C@@H]2C | -1.2 | -2.0 | -1.2 | x | -1.6 | -0.9 | x | x | x | x
SMILES | SMARCA2 act | hgDAF12 agonist | ssDAF12 agonist | DAX1 inh-1 | hcDAF-12 act | DAX1 inh-2 | LXR ag | hcDAF12 ag | hgDAF12 ag | LXRb DAF12 ctr
CCOc1ccc(OCc2ccc(C(=O)N/N=C(\C)c3ccccn3)cc2)cc1 | 2.5 | 7.9 | -0.9 | 0.0 | 1.9 | 0.2 | x | x | x | x
Cc1ccccc1-c1noc(-c2ccc(O)cc2)n1 | -1.5 | 18.1* | 0.9 | 1.3 | 6.9* | 3.5 | 0.8 | 4.2 | 16.0* | 0.7
CN1C(=O)[C@@]2(O[C@H]3[C@H]4C=C[C@@H]([C@H]5C(=O)N(Cc6ccccc6)C(=O)[C@@H]45)N3C3=C2C(=O)CC3)c2ccccc21 | -8.0 | 0.3 | -0.8 | x | -1.5 | -0.7 | x | x | x | x
CC(C)(C)c1ccc2c(c1)C(=O)c1ccccc1C2=O | 4.5 | 20.3* | -0.3 | 4.2 | 10.8* | 4.4* | 1.2 | 4.0 | 13.4* | 1.0
Cc1ccc(NC(=O)c2ccoc2C)cc1C | 2.3 | 13.9* | -0.5 | 0.2 | 6.9* | 2.8 | 0.8 | 4.5 | 12.2* | 0.4
CCOc1ccc(S(=O)(=O)NC2=NCCCCC2)cc1 | 0.6 | 0.0 | -1.3 | -0.8 | -0.7 | 1.2 | x | x | x | x
COC(=O)[C@H](Cc1ccccc1)N1Cc2ccccc2Oc2cc(Br)ccc2S1(=O)=O | -3.4 | 4.5 | -1.2 | x | -0.4 | 0.8 | x | x | x | x
CC(=O)Nc1ccc(/C(C)=N/NC(=O)c2ccc(F)cc2)cc1 | 1.1 | 5.4 | -1.1 | 0.2 | -0.9 | -0.1 | x | x | x | x
COc1ccc(NC(=S)Nc2ccccn2)cc1 | 5.3 | 14.8* | 1.7* | 3.7 | 11.4* | 2.5 | 0.8 | 2.7 | 13.1* | 0.6
CSc1ccccc1OCc1cc(C(=O)N2CCN(c3ncccn3)CC2)no1 | 0.3 | 0.0 | -0.7 | 0.4 | -1.0 | 1.7 | x | x | x | x
COc1ccccc1NC(=O)c1cc2ccccc2o1 | 7.7 | 13.7* | 1.9* | 3.1 | 16.5* | 1.7 | 1.4 | 15.4* | 22.3* | 0.7
COc1cccc2nc3cc(C)c(C)cc3nc12 | 7.0 | 18.0* | 0.7 | -0.8 | 7.5* | 1.9 | 1.4 | 12.4* | 18.4* | 1.1
O=C(c1ccc(Cl)cc1)N1CCc2c([nH]c3ccccc23)C1C(F)(F)F (configuration not stated) | -5.0 | -0.9 | -0.9 | -1.2 | 0.3 | 0.1 | x | x | x | x
Cc1ccc(NC(=O)c2ccc3ccccc3n2)nc1 | 1.4 | 16.2* | 3.5* | 2.9 | 16.1* | 3.8* | 1.5 | 16.7* | 19.6* | 1.3
